# Data as given in PubChem BioAssay (NCI).
# Compounds without any hit were thinned out: in the full panel of roughly 83,000, 20% have a hit.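 Single-dose data. Exposure time 48 hours. Values below 10 considered active.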 A number with no mark means an inactive call. The source made the active and inactive calls.
# Tested on: UACC-62 melanoma
# Assay: NCI-60 one-dose screen, 48 h (100 = growth as untreated, 0 = no growth, -100 = all killed)
# Settings: 10 µM unless noted
# Protocol: Growth inhibition of the UACC-62 human tumor cell line is measured as a screen for anti-cancer activity. Cells are grown in 96 well plates and exposed to the test compound for 48 hours. Compounds are tested at a single concentration, which is 10^-5 M for most compounds. The reported endpoint is percent growth (GI% or GIPRCNT), where numbers from 0 - 100% represent growth inhibition, and numbers from -100% - 0 represent cell death. For example, a value of 40 represents 60% growth inhibition. A value of 0 means no net growth occurred over the course of the experiment. A value of -40 indicates 40% of cells at the beginning of the experiment died by the end of the experiment. A value of -100 means all cells are dead at the end of the experiment.
# NCI-60 Human Tumor Cell Lines Screen was performed using the standard one-dose NCI protocol, which is described in more detail at https://dtp.cancer.gov/discovery_development/nci-60/default.htm.
# Compounds with GIPRCNT values below 10 were considered active. Activity score was based on GIPRCNT using the following formula: […]
# Score is 0 for GIPRCNT values of 100 or above, 50 for GIPRCNT values of 0, and 100 for GIPRCNT values of -100.
row,SMILES,growth
1,COc1ccc(-c2cc(-c3cc(OC)c(OC)c(OC)c3)c(C#N)c(=O)n2CCCCC(=O)NO)cc1,60.7%
2,COc1cc(-c2cncn2-c2ccc(-c3nc4ccc(F)cc4s3)cc2)ccc1F,84.8%
3,COc1ccc2c(c1)N(CCO)C1=C(C(=O)OC1)C2c1cccc(F)c1 (stereo not given),40%
4,CC1CN(S(=O)(=O)c2oc(-c3ccc(Cl)cc3)nc2C#N)CC(C)O1 (stereo not given),96.7%
5,O=C1C(=O)N(Cc2ccc(-c3ccccc3)cc2)c2ccc(OC(F)(F)F)cc21,62.3%
6,CCc1ncnc2c1ccn2C(C)c1ccc(OC)c(F)c1 (stereo not given),39.8%
7,COc1cc2c(cc1OCCCN1CCN(CCCOc3cc4c(cc3OC)C(=O)N3CC(F)(F)C[C@H]3C=N4)CC1)N=C[C@@H]1CC(F)(F)CN1C2=O,76.2%
8,O=C(/C=C/c1ccco1)Nc1ncc(Cc2cccc(C(F)(F)F)c2)s1,5.19% (active)
9,N#Cc1nc(-c2ccc(F)cc2)oc1S(=O)(=O)N1CCCCC1,94%
10,Cc1cc(=O)n(C(=O)Nc2ccccc2Cl)c2cc(O)ccc12,101%
11,O=S(=O)(NCCNc1nccc(-c2c(-c3ccc(F)c(O)c3)nc3occn23)n1)c1ccc(Cl)cc1,23.9%
12,O=C(Cn1cc(CSc2nc3ccccc3o2)nn1)Nc1ccc(F)cc1F,111%
13,CCOC(=O)C1=C(N)Oc2c(sc3c(F)cccc23)C1c1ccc(O)cc1 (stereo not given),26.3%
14,O=C(OC(CO)C(=O)NC12CC3CC(CC(C3)C1)C2)c1ccc(Cl)cc1 (stereo not given),96.6%
15,CNc1nnc2n(-c3ccccc3)c(=O)c3cnn(-c4ccccc4)c3n12,95.4%
16,CCOC(=O)C(=O)C(C(=O)OCC)c1ccccc1 (stereo not given),109%
17,CCn1cc(C(=O)NNC(=S)Nc2ccc(C)cc2)c(=O)c2ccc(C)nc21,91.3%
18,CC(=O)N1N=C(c2ccc(C(F)(F)F)c(F)c2)CC1c1[nH]c(C)c(C(=O)NCC(F)(F)F)c1C (stereo not given),87.7%
19,CC1CCc2c(C(=O)Nc3ncc(Cc4cccc([N+](=O)[O-])c4)s3)csc2C1 (stereo not given),13.9%
20,O=C1/C(=C/c2ccc([N+](=O)[O-])cc2)COc2ccc(O)cc21,76.3%

row,SMILES,growth
1,O=C1/C(=C/c2ccccc2Br)COc2ccc(O)cc21,66.4%
2,O=C1c2ccc3c4c5ccc(c24)C(=O)N1CCCOCCCCOCCCNCc1ccc(cc1)CNCCCOCCCCOCCCN(C3=O)C5=O,-90.3% (active)
3,C#CCOc1cccc(Nc2ncnc3ccc(NC(=O)C=C)cc23)c1,51%
4,CC(C)(Sc1cc(C(C)(C)C)c(OC(=O)CCCC(=O)O)c(C(C)(C)C)c1)Sc1cc(C(C)(C)C)c(OC(=O)CCCC(=O)O)c(C(C)(C)C)c1,-19.7% (active)
5,COc1ccc(/C=N/C2=C(C#N)C(c3ccccc3)c3ccc4ccccc4c3O2)cc1 (stereo not given),15.8%
6,O=C1/C(=C/c2cccc(F)c2)CN(C(=O)C(Cl)Cl)C/C1=C\c1cccc(F)c1,-83.5% (active)
7,COc1ccc(-c2noc(C(=O)O)c2-c2cc(OC)c(OC)c(OC)c2)cc1,24.2%
8,Cc1cc(S(=O)(=O)/N=C(\N)n2nc(C)c(C)c2C)c(SCc2ccccc2)cc1Cl,71.1%
9,COc1cc2c(c(OC)c1OC)CCC(c1cccc(C(=O)Nc3cccc(Cl)c3)c1)O2 (stereo not given),53.4%
10,O=C(CSc1nc2sc3c(c2c(=O)n1-c1ccccc1)CCCCC3)N/N=C/c1cccc([N+](=O)[O-])c1,65.9%
11,COC(=O)c1nc(-c2ccc(C)cc2)oc1S(=O)(=O)c1cccc(OC)c1,92.5%
12,O=C(NCc1ccc(Cl)cc1Cl)C1CCC(=O)N1c1cccs1 (stereo not given),80.7%
13,COCCn1cc(-c2csc(-c3cn(C)c4ccc(Br)cc34)n2)c2cccnc21,70.5%
14,O=C(Nc1ccc(OS(=O)(=O)c2ccc(F)cc2)cc1)C1CCCCCC1,85.5%
15,C=CCOC(=O)Nc1cccn([C@H](Cc2ccccc2)C(=O)NCCC(C)C)c1=O,97.1%
16,CCNCCNc1cc(-c2ccc(C(F)(F)F)cc2)c(C#N)c2nc3ccccc3n12,-74.4% (active)
17,CC(C)c1ccc(-n2c(=S)[nH]c3sc4cc(O)ccc4c3c2=O)cc1,93.6%
18,CCn1c(SCC(=O)N/N=C(\C)c2ccc(Cl)cc2)nc2c1c(=O)n(C)c(=O)n2C,95.2%
19,COC(=O)c1c(C)nc(C)c2c1C(=O)C(Br)=C(NCc1ccccc1)C2=O,-10.8% (active)
20,C=C1C(=O)O[C@H]2[C@H]1CC/C(COC(=O)NCc1ccc(Cn3c(=O)sn(CCCCC)c3=O)cc1)=C\CC[C@@]1(C)O[C@@H]21,46.5%
